# Rows were chosen to be rich in hits. Some 7.2% of all compounds tested hit in one or more screens of this group.
# Luciferase inh = qHTS Assay for Inhibitors of Firefly Luciferase; 2.2% of 72,000 active; purified firefly luciferase, luminescence, 8 min; Luciferin 4-monooxygenase (Photinus pyralis), P08659; Potency, µM (titrated, usually from 57.1 µM), for the others: at the top dose activity change, negative = inhibition, most hits filed as inhibitors; further: on the % scale 0 is the no-effect control and ±100 the full control effect; nearly all actives have a fitted effect of over 40% in size
# Target sequence (P08659 whole entry, looked up): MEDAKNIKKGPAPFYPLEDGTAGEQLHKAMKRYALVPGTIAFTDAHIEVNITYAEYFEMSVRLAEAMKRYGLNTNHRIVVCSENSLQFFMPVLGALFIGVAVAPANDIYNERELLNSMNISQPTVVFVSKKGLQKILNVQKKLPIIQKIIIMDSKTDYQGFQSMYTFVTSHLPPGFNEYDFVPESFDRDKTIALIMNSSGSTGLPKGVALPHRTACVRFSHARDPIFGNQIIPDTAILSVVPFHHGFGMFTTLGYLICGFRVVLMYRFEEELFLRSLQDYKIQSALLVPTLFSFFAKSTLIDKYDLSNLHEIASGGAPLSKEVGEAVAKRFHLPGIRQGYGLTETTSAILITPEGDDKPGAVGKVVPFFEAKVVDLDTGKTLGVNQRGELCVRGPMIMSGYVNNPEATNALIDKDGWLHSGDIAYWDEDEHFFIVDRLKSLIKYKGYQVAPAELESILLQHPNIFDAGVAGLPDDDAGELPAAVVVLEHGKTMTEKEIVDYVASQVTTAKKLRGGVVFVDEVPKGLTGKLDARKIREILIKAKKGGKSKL
#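 Inhibition of light generation by firefly luciferase from ATP and luciferin was profiled with concentration-response curves per sample, ATP held at 10 uM within the enzyme's linear range. Plates were read by luminescence after an 8-minute ambient incubation.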
# TSHR ag = qHTS Assay for Agonists of the Thyroid Stimulating Hormone Receptor | Potency, µM (top dose mostly 57.1 µM), inactives show at the highest dose activation, most hits filed as activators | Thyrotropin receptor (Homo sapiens), P16473 | 0.48% of 73,000 active | HEK293-CNG-TSHR cells (CNG channel as cAMP sensor), membrane potential dye, cAMP; active means well fitted activation curve with a large enough effect in the main read-out, with a control signal flat, not every such curve was filed as active; inconclusive means small, poorly fitted or top-dose-only effect, or a change in a side signal; inactive means no such curve, though single readings can be large or run the other way; % of control where 0% means no effect;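 further: the control signal comes from parental cells without the receptor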
#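 HEK 293 cells stably expressing TSHR and a modified CNG channel, with CNG-only parental cells as counterscreen, were preloaded 60 min at room temperature with membrane potential dye containing 100 uM RO 20-1724. Compound exposure was 30 min, and depolarization was read as fluorescence at 590 nm.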
# PK Bst = Pyruvate Kinase. purified pyruvate kinase, luminescence ATP production; ribose 5-phosphate activator present at AC10. Potency, µM. 1.2% of 51,000 active. AID 361, 2006; in the data active means potency below about 11 µM; inconclusive means mostly about 12 µM to 25 µM;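 the screen sought inhibitors and activators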;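 further: scaled between full activation by ribose 5 phosphate and full inhibition by luteolin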
# ERK AVP inh = qHTS Assay for Inhibitors of the ERK Signaling Pathway using a Homogeneous Screening Assay | HEK293-V1b, vasopressin-stimulated pERK AlphaScreen | AID 995, 2007 | 0.99% of 72,000 active | Potency, µM (highest dose often 57.5 µM), for the others: top-dose activity, negative = inhibition, usual class: inhibitors; further: on the % scale 0 is the no-effect control and ±100 the full control effect; nearly all actives have a fitted effect of over 55% in size
#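 HEK293 cells stably expressing V1b receptor, preincubated 30 min at 37 °C with compound, then stimulated 5 min with 25 nM vasopressin. Phospho-ERK by AlphaScreen SureFire after 5 h RT; normalized to DMSO and vasopressin; AC50 by Hill fit.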
# HEK293 cAMP ctrl = qHTS Assay for Agonists of the Thyroid Stimulating Hormone Receptor: Activators of Intracellular cAMP Concentrations in Parental HEK 293 | 2.5% of 73,000 active | Potency, µM (series often up to 57.1 µM), for the others: top-dose activation, hits mostly activators | AID 938, 2007 | parental HEK293 CNG cAMP sensor, membrane potential fluorescence; further: % of control where 0% means no effect; nearly all actives have a fitted effect of over 55% in size
#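 Counterscreen for endogenous-receptor signalling: CNG-channel HEK 293 cells report cAMP rise by membrane depolarization. After 60 min dye equilibration with 100 uM RO 20-1724, compounds incubated 30 min before bottom-read fluorescence at 590 nm.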
# Tau filament bind = qHTS Assay for Tau Filament Binding. recombinant tau filaments, thioflavin S fluorescence, 15 h; filaments grown with octadecylsulfate alongside compound. Potency, µM (titrated, usually from 57.1 µM), for inactives: at the highest dose activity change, negative = inhibition. 2% of 71,000 active. AID 596, 2007;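 further: on the % scale 0 is the no-effect control and ±100 the full control effect; actives lower thioflavin S fluorescence by blocking filaments or displacing dye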
#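 Assay mix: 1 uM His-tagged tau, 30 uM sodium octadecylsulfate, thioflavine S dye in HEPES/NaCl/DTT buffer. Compound is added prior to the inducer. Fluorescence after 15 h at 37 C.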
# The depositor's hits bear a star; i = inactive; ? = inconclusive; . = not tested or not shown; ! = not active in a repeat; [ ] = another dose, or the depositor's remark. Unless noted, the call rests on the fitted dose curve; in most records, active means well fitted curve in the direction sought with a large enough effect; inconclusive means small, poorly fitted or top-dose-only effect, or another doubt; inactive means no such curve, though single readings can be large; an effect the other way counts as inactive or inconclusive. Potency means the concentration at half of the fitted maximal effect.
SMILES,Luciferase inh,TSHR ag,PK Bst,ERK AVP inh,HEK293 cAMP ctrl,Tau filament bind
COCCn1c(=O)c(-c2ccc(Cl)cc2)nc2cnc(N3CCNCC3)nc21,-1.4%[11.4 µM],3.4%,.,10.5%,-11.0%,77.2%
COc1ccc(N(CC(O)Cn2nnc3ccccc32)S(=O)(=O)c2ccc(C)cc2)cc1 (stereo not given),2.1%,19.1%,5.7*,-0.9%,13.7%,1.2%
S=C(c1ccc(N2CCOCC2)cc1)N1CCOCC1,-2.0%,-2.4%,>57,-0.6%,0.4%,6.1%
OC(CCN1CCCCC1)(c1ccccc1)C1CCCCC1 (stereo not given),-0.7%[25.5 µM],.,>25.6,4.4%,.,.
Cc1ccc(Cn2nnc3c(=O)n(Cc4cc(C)ccc4C)cnc32)cc1,-2.5%,?,>57,-18.1%,3.16µM*,12.7%
COc1ccc(-c2nn3c(-c4ccco4)nnc3s2)cc1OC,-4.8%,2.5%,i,25.1µM*,-4.1%,19.2%
Cc1onc(-c2ccccc2Cl)c1C(=O)N[C@H]1C(=O)N2[C@H]1SC(C)(C)[C@H]2C(=O)O,6.9%[25.5 µM],-17.4%[25.6 µM],.,-5.1%[25.7 µM],16.8%[25.6 µM],0.2%[25.6 µM]
c1ccc(-c2ccccc2-c2nc(-c3cccnc3)no2)cc1,1.6%,?,>57,2.2%,?,-2.7%
CC(=O)[C@]1(O)CC[C@@H]2[C@H]3C[C@@H](C)C4=CC(=O)CC[C@@]4(C)[C@H]3[C@@H](O)C[C@]21C,2.3%[11.4 µM],?,.,9.6%[11.5 µM],?,9.7%[11.4 µM]
COc1ncc2nc(CCc3ccccc3)c(=O)n(Cc3ccc(F)cc3)c2n1,0.0%[11.4 µM],?,.,20.4%,?,-9.3%
CCOC(=O)c1cc(C)sc1N1C(=O)C2C3C=CC(C3)C2C1=O (stereo not given),1.8%,2µM*,>57,1.2%,6.7%,0.9%
O=C(O)CN(c1ccc(F)cc1)S(=O)(=O)c1ccc2c(c1)OCCO2,.,10.6%,.,.,11.6%,.
COc1ccc(CNC(=O)[C@H]2C[C@@H]2[C@H](NP(=O)(c2ccccc2)c2ccccc2)c2ccccc2)cc1OC,.,?,.,3.8%,?,3.1%
CN1CCN(c2ccnc(-c3cccc(NS(C)(=O)=O)c3)n2)CC1,-1.1%[2.29 µM],4.9%,.,-21.4%,4.2%,-2.5%
c1ccc(-n2cnc3cc(NCc4ccccn4)ccc32)cc1,?,-12.2%,.,-12.4%,-10.2%,1.9%
CCn1c(SCc2nc3ccccc3c(=O)[nH]2)nc2ccccc2c1=O,1.5%,?,>57,7.94µM*,?,3.0%
Clc1ccc(C(c2nnnn2C2CCCCC2)N(Cc2cccnc2)Cc2ccco2)cc1 (stereo not given),2.9%,?,>57,-3.2%,3.16µM*,6.5%
Fc1ccc(-c2nnc(Cc3nnc(-c4ccc(F)cc4)o3)o2)cc1,-4.9%,.,>57,0.6%,13.1%,-2.1%
O=C(Nc1ccc2c(c1)OCO2)c1nn(-c2ccccc2)c(=O)c2ccccc12,-2.1%,?,>57,-3.2%,25.1µM*,22.5%
Cc1ccsc1C=Nc1ccc(O)cc1,-7.1%,-6.2%,.,-16.7%,-10.5%,20µM*
Cc1occc1-c1nnc(SCC(=O)NCCc2ccccc2)n1Cc1ccccc1,0.8%,?,>57,-22.2%,20µM*,4.9%
CN(Cc1ccccc1)c1oc(COc2ccccc2F)nc1C#N,-1.5%,?,.,?,25.1µM*,13.9%
Oc1ccccc1C1=NCCNC(C(F)(F)C(F)F)=C1,1.5%,-0.1%,>57,-27.9%,-2.9%,15.8µM*
CCCCCCc1c(C[C@H](N)C(=O)O)o[nH]c1=O,-0.7%,1.8%,.,-6.8%,1.6%,?
CCCC[C@@H]1C[C@H]1C(NC(=O)c1ccc(C(F)(F)F)cc1)c1ccc(C(=O)OC)cc1 (stereo not given in full),.,?,.,-6.2%,?,130.6%
SMILES,Luciferase inh,TSHR ag,PK Bst,ERK AVP inh,HEK293 cAMP ctrl,Tau filament bind
O=C(CSCc1cnn(-c2ccccc2)c1-n1cccc1)NCCN1CCOCC1,0.9%,6.3%,>57,19.5%,12.0%,3.4%
O=c1cc(-c2ccccc2)nc2nc(CCc3ccccc3)[nH]n12,-1.0%,-8.2%,>57,10.9%,-1.5%,11.1%
CN1CCCN([C@@H](c2ccccc2)c2ccc(Cl)cc2)CC1,-1.4%[25.5 µM],-0.2%[25.6 µM],.,-13.5%[25.7 µM],9.8%[25.6 µM],-4.1%[25.6 µM]
Cc1nn(-c2ccccc2)c2nc(-c3ccncc3)cc(C(=O)NCc3ccco3)c12,-5.0%,?,.,-15.2%,?,31.6µM*
Cc1noc(C)c1C(=O)N1CCC[C@@]2(CCN(C(c3ccccc3)c3ccccc3)C2)C1,0.9%[11.4 µM],5.6%,.,12.9%,9.2%,-2.5%
NC1C(O)OC(CO)[C@@H](O)[C@@H]1O[C@H]1O[C@@H](C(=O)O)C(O)C(O)C1O (stereo not given in full),.,.,.,3.3%,.,.
O=C(O)C1Nc2c(O)cccc2C2C=CCC12 (stereo not given),-7.8%,0.4%,.,?,-15.9%,12.6µM*
COc1ccc(NC(=O)c2oc3ccccc3c2NC(=O)C(C)(C)C)cc1,-10.3%,?,i,36.6%,?,12.6µM*
O=C(O)/C=C\c1c2ccc(=O)c(O)c-2oc2c(O)c(O)ccc12,-3.5%[11.4 µM],0.1%[11.4 µM],.,?,6.2%[11.4 µM],5.01µM*
Cn1c(SCC(=O)Nc2ccc(N3CCOCC3)c(Cl)c2)nnc1-c1ccccc1,-1.5%,-9.7%,>57,-7.2%,-4.1%,10µM*
O=c1c2ccccc2oc2nc(-c3ccco3)n(Cc3ccccc3)c(=O)c12,1.2%,-10.6%,>57,-3.6%,2.6%,20µM*
c1csc(-c2csc3nc(CN4CCOCC4)nc(NCc4ccc5c(c4)OCO5)c23)c1,0.3%,?,>57,13.1%,12.6µM*,55.6%
COc1cccc2cc3c(=O)n(-c4ccccc4)nc-3oc12,-17.1%,-8.7%,.,?,5.8%,15.8µM*
O=C(O)/C=C/c1ccc(O)c(O)c1,-2.4%[25.5 µM],.,>11.4,-0.8%,.,.
CC(C)CC(c1nnnn1C(C)C)N1CCN(c2cccc(Cl)c2)CC1 (stereo not given),1.7%,?,>57,-6.9%,1µM*,1.8%
O=C(c1ccco1)N1CCC[C@@]2(CCN(C(c3ccccc3)c3ccccc3)C2)C1,0.1%[11.4 µM],?,.,-4.4%,15.8µM*,11.3%
COc1ccc(C2C3=C(CC(c4ccco4)CC3=O)Nc3ccccc3N2C(C)=O)cc1 (stereo not given),-0.9%,4.4%,.,-15.6%,7.4%,19.8%
OC(CCN1CCOCC1)(c1ccc(Cl)cc1)C1CCCCC1 (stereo not given),2.6%,?,>57,13.8%,15.8µM*,20µM*
Cc1c(C(=O)Nc2ccc(N3CCOCC3)cc2)oc2ccccc12,2.51µM*,?,?,-27.4%,-36.0%,25.1µM*
C/C1=C2N=C(/C=C3N=C(/C(C)=C4\[N-]C(C)(C5N=C1C(C)(CCC(=O)NCC(C)OP(=O)([O-])O[C@H]1C(O)C(n6cnc7cc(C)c(C)cc76)O[C@@H]1CO)C5CC(N)=O)C(C)(CC(N)=O)C4CCC(N)=O)C(C)(CC(N)=O)C\3CCC(N)=O)C(C)(C)C/2CCC(N)=O.[CH2-]C1OC(n2cnc3c(N)ncnc32)C(O)C1O.[Co] (stereo not given in full),.,.,.,-22.3%,.,.
